Luciferase inh = qHTS Assay for Inhibitors of Firefly Luciferase | 72,000 compounds, 2.2% hits | Luciferin 4-monooxygenase (Photinus pyralis), P08659 | Potency, µM (titrated, usually from 57.1 µM), without a hit: at the highest dose activity change, negative = inhibition, hits mostly inhibitors | purified firefly luciferase, luminescence, 8 min; also: nearly all actives have a fitted effect of over 40% in size
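Substrate buffer containing 10 uM ATP (pH 7.2 imidazole, Mg2+, KCl, detergent, BSA) is dispensed, compound pinned in, then luciferase/luciferin detector mix added. After 8 min at ambient temperature, light output is measured.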
HSD17B inh = qHTS Assay for Inhibitors of HSD17B4, hydroxysteroid (17-beta) dehydrogenase 4; 3-hydroxyacyl-CoA dehydrogenase type-2 (Homo sapiens), Q99714; AID 893, 2007; 75,000 compounds, 7.6% hits; recombinant HSD17B10, NADH fluorescence kinetic; Potency, µM (doses to about 57.1 µM), without a hit: top-dose activity change, negative = inhibition, actives largely listed as inhibitors;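 also: the protocol describes HADH2 (HSD17B10) and not the HSD17B4 of the title; nearly all actives have a fitted effect of over 70% in size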
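20 nM HADH2, pH 9.0 Tris/Tween; cpd preinc 15 min RT; start w/ 1 mM NAD+ + 90 uM b-hydroxybutyryl-CoA; kinetic fluor ex360/em450 q30s x 4 min; delta last-first.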
Bst PK mod = Pyruvate Kinase. purified pyruvate kinase, luminescence ATP production; ribose 5-phosphate activator present at AC10. Potency, µM. 51,000 compounds, 1.2% hits; in the data active = potency below about 11 µM; inconclusive = mostly about 12 µM to 25 µM;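 the screen sought inhibitors and activators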;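 also: scaled between full activation by ribose 5 phosphate and full inhibition by luteolin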
HADH2 inh = qHTS Assay for Inhibitors of HADH2 (Hydroxyacyl-Coenzyme A Dehydrogenase, Type II). Potency, µM (top dose mostly 57.1 µM), inactives show at the top dose activity change, negative = inhibition, most hits filed as inhibitors. recombinant HADH2, NADH fluorescence, beta-hydroxybutyryl-CoA. 73,000 compounds, 3.4% hits; also: nearly all actives have a fitted effect of over 60% in size
Target sequence (Q99714 whole entry, looked up, one chain of several): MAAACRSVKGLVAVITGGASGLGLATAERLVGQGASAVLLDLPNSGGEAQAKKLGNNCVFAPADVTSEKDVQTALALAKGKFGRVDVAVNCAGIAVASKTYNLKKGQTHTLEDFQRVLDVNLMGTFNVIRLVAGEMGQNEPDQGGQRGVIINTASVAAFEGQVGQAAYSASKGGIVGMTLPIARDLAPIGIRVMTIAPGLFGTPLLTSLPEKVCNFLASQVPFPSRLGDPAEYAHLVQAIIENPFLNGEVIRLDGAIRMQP
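Read-out: 360 nm excitation, 450 nm emission, kinetic over 4 min. Conditions: His-tagged human HADH2 20 nM, pH 9.0 Tris with Tween-20, 1 mM NAD+, 90 uM beta-hydroxybutyryl-CoA.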
ERK AVP inh = qHTS Assay for Inhibitors of the ERK Signaling Pathway using a Homogeneous Screening Assay. Potency, µM (highest dose often 57.5 µM), without a hit: at the highest dose activity, negative = inhibition, usual class: inhibitors. 72,000 compounds, 0.99% hits. HEK293-V1b, vasopressin-stimulated pERK AlphaScreen. AID 995, 2007; also: nearly all actives have a fitted effect of over 55% in size
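HEK293 cells stably expressing V1b receptor, preincubated 30 min at 37 °C with compound, then stimulated 5 min with 25 nM vasopressin. Phospho-ERK by AlphaScreen SureFire after 5 h RT; normalized to DMSO and vasopressin; AC50 by Hill fit.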
15-hLO inh = qHTS Assay for Inhibitors of 15-hLO (15-human lipoxygenase); purified 15hLO-1, xylenol orange hydroperoxide absorbance; Potency, µM (series often up to 57.1 µM), for inactives: top-dose activity change, negative = inhibition, hits mostly inhibitors; 74,000 compounds, 1.4% hits; also: nearly all actives have a fitted effect of over 55% in size
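Inhibition is scored from a chromogenic endpoint. After 15 min enzyme-compound contact, arachidonic acid (50 uM final) reacts 6 min with 40 nM 15hLO-1 at room temperature, then Fe-XO reagent is added for 30 min and absorbance ratio recorded.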
Starred values were filed as active, the others as inactive; [ ] = remark or other dose. The list is not random: actives were taken first. Their share in the collection is about 11%. Unless noted, calls follow the shape of the dose curve; as a rule, active = well fitted curve in the direction sought with a large enough effect; inconclusive = small, poorly fitted or top-dose-only effect, or another doubt; inactive = no such curve, though single readings can be large; an effect the other way counts as inactive or inconclusive. Unless noted, % is scaled to controls: 0 for no effect and ±100 for the full control effect; potency is read from the fitted curve at half-maximal effect.

Screening Nc1c2c(nc3ccccc13)N(C1CCCCC1)CC2 returned Luciferase inh 0%[25.5 µM] and Bst PK mod >11.
For N=c1ccn2c(n1)O[C@@H]1[C@H](O)[C@H](CO)O[C@@H]12 the results were HSD17B inh -6%, ERK AVP inh 12% and 15-hLO inh 15%[25.6 µM].
`Cc1ccc(S(=O)(=O)Nc2cc(C)nn2-c2ccccc2)cc1` gave Luciferase inh -1%, HSD17B inh 6%, Bst PK mod >57, HADH2 inh 4%, ERK AVP inh -13% and 15-hLO inh 7%.
c1ccc(-c2cccc(N3CCCC4(CCNCC4)C3)c2)cc1 was read as Luciferase inh inconclusive, HSD17B inh inconclusive, HADH2 inh 4%, ERK AVP inh 10% and 15-hLO inh -21%.
COc1cc2cc3c4cc(OC)c(OC)cc4cc[n+]3c(C)c2cc1OC was read as Luciferase inh 4%[25.5 µM], HSD17B inh 25µM*, HADH2 inh 195%[25.6 µM], ERK AVP inh inconclusive and 15-hLO inh 10%.
Screening c1ccc2sc(SCN(C3CCCCC3)C3CCCCC3)nc2c1 returned Luciferase inh 3%[11.4 µM], HSD17B inh -2%[11.4 µM], HADH2 inh -1%[11.4 µM], ERK AVP inh -14%[11.5 µM] and 15-hLO inh -6%[11.4 µM].
`N[C@H](Cc1cccc(-c2ccccc2CP(=O)(O)O)c1)C(=O)O` gave Luciferase inh 1%, HSD17B inh 7%, HADH2 inh -10%, ERK AVP inh inconclusive and 15-hLO inh 18%.
`N#Cc1ccc(CN2CC3(CCN(C(=O)c4cc(C(F)(F)F)cc(C(F)(F)F)c4)CC3)C2)cc1` gave Luciferase inh 0%[11.4 µM], HSD17B inh 2%, HADH2 inh -17%, ERK AVP inh -2% and 15-hLO inh 5%.
Screening CCCCCCSC1=C(C#N)C(c2ccc(C)o2)CC(=O)N1 (stereo not given) returned Luciferase inh -1%, HSD17B inh inconclusive, Bst PK mod >57, HADH2 inh inconclusive, ERK AVP inh 13% and 15-hLO inh 25µM*.
`COC(=O)c1c(S(N)(=O)=O)c2ccccc2n1C` gave Luciferase inh 1%, HSD17B inh 32µM*, HADH2 inh inconclusive, ERK AVP inh -2% and 15-hLO inh 4%.
Screening NCCNS(=O)(=O)c1ccc(N)cc1 returned Luciferase inh 0%[11.4 µM], HSD17B inh 4%[11.4 µM], HADH2 inh -3%[11.4 µM], ERK AVP inh 3%[11.5 µM] and 15-hLO inh 2%[11.4 µM].
Screening O/N=C1/CCc2cccc3cccc1c23 returned Luciferase inh -4%, HSD17B inh -18%, HADH2 inh inconclusive, ERK AVP inh -25% and 15-hLO inh -8%.
Screening N#Cc1c(-c2ccco2)cc(-c2ccc(F)cc2)nc1N returned Luciferase inh 1%, HSD17B inh 25µM*, Bst PK mod 4.7*, HADH2 inh inconclusive, ERK AVP inh 5% and 15-hLO inh -21%.
O=C(c1ccco1)N1CCC2(CCCN(c3ccccc3)C2)CC1 was read as Luciferase inh 0%[11.4 µM], HSD17B inh -12%, HADH2 inh -3%, ERK AVP inh -1% and 15-hLO inh -15%.
C=CCC1C=CC(OC(=O)OCC)C(COC(=O)OCC)O1 (stereo not given) was read as HSD17B inh 7%[11.4 µM], HADH2 inh 6%[11.4 µM], ERK AVP inh 9%[11.5 µM] and 15-hLO inh 11%[11.4 µM].
`COC(=O)c1[nH]c2ccccc2c1NC(=O)CN1CCN(c2cccc(OC)c2)C(C)C1` (stereo not given) gave Luciferase inh 0%, HSD17B inh inconclusive, Bst PK mod >57, HADH2 inh -1%, ERK AVP inh 32µM* and 15-hLO inh -18%.
Screening Brc1ccc2nc(CSc3ncn[nH]3)cn2c1 returned Luciferase inh 25µM*, HSD17B inh -4%, Bst PK mod >57, HADH2 inh -10%, ERK AVP inh 2% and 15-hLO inh 21%.
Screening O=C(Oc1ccccc1)N1CCC2(CCCN(c3ccccc3)C2)CC1 returned Luciferase inh -3%[11.4 µM], HSD17B inh -3%, HADH2 inh -3%, ERK AVP inh -9% and 15-hLO inh -18%.
`c1ccc2c(c1)c1ccccc1n2Cn1c2ccccc2c2ccccc21` gave Luciferase inh -1%[11.4 µM], HSD17B inh 11%[11.4 µM], HADH2 inh -5%[11.4 µM], ERK AVP inh -15%[11.5 µM] and 15-hLO inh -2%[11.4 µM].
For O=C(Nc1cccc(S(=O)(=O)C(F)F)c1)c1ccc(Cl)c(S(=O)(=O)N2CCOCC2)c1 the results were Luciferase inh 0%, HSD17B inh 32µM*, Bst PK mod >57, HADH2 inh -2%, ERK AVP inh 13µM* and 15-hLO inh -26%.
Cn1cccc1C(=O)OCc1csc(-c2ccccc2)n1 was read as Luciferase inh 7.9µM*, HSD17B inh -21%, Bst PK mod 9.3*, HADH2 inh -12%, ERK AVP inh 10% and 15-hLO inh -3%.
Screening C[C@@H]1CCCC(CC(=O)O)(CC(=O)O)C1 returned Luciferase inh -1%[11.4 µM], HSD17B inh 5%[11.4 µM], HADH2 inh 14%[11.4 µM], ERK AVP inh 1%[11.5 µM] and 15-hLO inh -1%[11.4 µM].
CC(=O)N1c2ccccc2C(=O)C1N1CCCCC1 (stereo not given) was read as Luciferase inh 3%, HSD17B inh 25µM*, Bst PK mod >57, HADH2 inh 2%, ERK AVP inh 0% and 15-hLO inh inconclusive.
`CCOC(=O)C1CCN(c2ncnc3c2[nH]c2cccc(OC)c23)CC1` gave Luciferase inh -3%, HSD17B inh 32µM*, HADH2 inh 32µM*, ERK AVP inh -21% and 15-hLO inh -16%.
For Cn1c(SCc2ccccc2Cl)nnc1-c1cnccn1 the results were Luciferase inh -3%, HSD17B inh 25µM*, Bst PK mod >57, HADH2 inh -7%, ERK AVP inh 3% and 15-hLO inh 9%.
CC1(C)Cc2nc(NCCCO)c(C#N)cc2CO1 was read as Luciferase inh 1%[25.5 µM] and Bst PK mod >26.
Nc1nc(Cl)cc(NCCO)n1 was read as Luciferase inh 0%[11.4 µM], HSD17B inh -3%[11.4 µM], HADH2 inh 6%[11.4 µM], ERK AVP inh -2%[11.5 µM] and 15-hLO inh -7%[11.4 µM].

Compound activity deposited in PubChem BioAssay by National Center for Advancing Translational Sciences (NCATS).
